Assay results: PubChem BioAssay

Each compound was assayed on XIP peptide (Xip251-270) (assay: small-molecule binders of XIP peptide, primary screen, biochemical, small-molecule microarray, fluorescence 635/667 nm, 0.5 µg/mL protein (AID 1183)). Conditions: small-molecule microarray binding, fluorescence 635 nm; higher = more signal.

First: CC(C)c1ccc(NN2C(C(O)C(C)c3ccccc3)C=CC3C(=O)N(c4ccccc4)C(=O)C32)cc1 (stereo not given)
Second: O=C1C2C=CC(C(O)C3CCCCC3)N(Nc3ccccc3F)C2C(=O)N1c1ccccc1 (stereo not given)
The composite z-score of the first is higher: 0.77 for the first, 0.738 for the second.

First: CC(C)C[C@@H]1NC(=O)[C@@H]2C[C@H](C(=O)NCCCCCCNC(=O)CS)[C@H](c3ccc(O)cc3)N2C1=O
Second: COCCOC(=O)N1C(=O)[C@@]2(c3cc(C#CCC(C(=O)OC)C(=O)OC)ccc31)[C@H](c1ccc(O)cc1)N1[C@H](c3ccccc3)[C@H](c3ccccc3)OC(=O)[C@H]1[C@@H]2C(=O)N1CCc2cc(OC)c(OC)cc2C1
The composite z-score of the first is higher: 0.843 for the first, 0.803 for the second.

Compared with `COC(=O)Cn1c(C(=O)N(C)C)cc2c1C[C@H]1CN(C(=O)c3ccccc3)[C@@](Cc3ccccc3)(C(=O)OC)[C@@H]21`, `COC(=O)C[C@H]1O[C@]2(C(=O)N(C)c3ccccc32)[C@@H](C)[C@@H]1[Si](C)(C)c1ccccc1` is lower in composite z-score: 0.661 for the first, 0.428 for the second.

Going from `Cc1ccc(S[C@]2(C(=O)NCc3ccccc3)CC(=O)N(Cc3ccccc3C(F)(F)F)[C@@H]2c2ccc(CO)cc2I)cc1` to `O=C1O[C@@H](c2ccccc2)[C@@H](c2ccccc2)N2[C@@H](c3ccc(OCCO)cc3)[C@]3(C(=O)Nc4ccc(C#CC5=CCCCC5)cc43)[C@@H](C(=O)Nc3nc4ccccc4s3)[C@H]12`, the composite z-score rises from 0.623 to 0.646.

Going from `CC[C@H]1C2=C3C(CC[C@H]4C(OCc5ccc(F)cc5C(F)(F)F)OC[C@](C)([C@@H]34)N(C(=O)OC(C)(C)C)C2)C(COC(C)=O)C1COC(C)=O` (stereo not given in full) to `CC1CC/C=C\[C@H]2OC34C=CCN(CCN5CCOCC5)C(=O)[C@H]3N(C(CO)C(C)C)C(=O)[C@@H]4C2C(=O)O1` (stereo not given in full), the composite z-score falls from 0.633 to 0.054.
